Data published in article PMC7862700, “An all-to-all approach to the identification of sequence-specific readers for epigenetic DNA modifications on cytosine”.

Legend:
Assay in all cases: DAPPL (digital affinity profiling via proximity ligation, sequencing); 10 mM Tris-HCl pH 7.5, 50 mM NaCl, 1 mM DTT, 4% glycerol, room temperature, 30 min; GST-TFs on glutathione beads, 16-mer random dsDNA library, 0.1% formaldehyde crosslink after washing; high values mean tight binding
[1] = molecular target: T1, FLI1 (Homo sapiens, UniProt Q01543 1-452); details: protein: recombinant; tags: N-terminal GST; dsDNA, one strand shown
T1 sequence: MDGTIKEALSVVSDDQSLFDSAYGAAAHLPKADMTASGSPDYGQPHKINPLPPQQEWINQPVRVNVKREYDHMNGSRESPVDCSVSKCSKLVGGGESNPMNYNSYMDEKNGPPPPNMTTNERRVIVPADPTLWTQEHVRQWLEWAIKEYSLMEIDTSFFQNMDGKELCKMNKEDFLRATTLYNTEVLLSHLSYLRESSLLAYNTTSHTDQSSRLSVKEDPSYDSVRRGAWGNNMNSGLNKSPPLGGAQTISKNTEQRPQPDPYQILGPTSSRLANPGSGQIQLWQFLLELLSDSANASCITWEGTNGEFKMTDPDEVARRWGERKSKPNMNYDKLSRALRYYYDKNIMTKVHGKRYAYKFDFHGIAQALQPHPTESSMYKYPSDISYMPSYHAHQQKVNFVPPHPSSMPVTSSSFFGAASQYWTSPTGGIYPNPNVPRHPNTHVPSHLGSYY
How it was run: (§1)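 Human transcription factors fused to GST were expressed in yeast, captured on glutathione beads, given DNA barcodes and pooled with a GST-only negative control. Pools were incubated with 200 nmole of a 16-mer random double-stranded DNA library in Tris/NaCl/DTT/glycerol buffer at room temperature for 30 min. They were then washed, crosslinked with 0.1% formaldehyde, proximity-ligated (BsaI/T4 ligase, 1 h, 37 °C), PCR-amplified and sequenced on an Illumina NextSeq500. Binding signal is each 6-mer's read frequency for a factor divided by its frequency for the GST control.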

[2] = molecular target: T2, ELK1 (Homo sapiens, UniProt P19419 1-428); details: protein: recombinant; tags: N-terminal GST; dsDNA, one strand shown
T2 sequence: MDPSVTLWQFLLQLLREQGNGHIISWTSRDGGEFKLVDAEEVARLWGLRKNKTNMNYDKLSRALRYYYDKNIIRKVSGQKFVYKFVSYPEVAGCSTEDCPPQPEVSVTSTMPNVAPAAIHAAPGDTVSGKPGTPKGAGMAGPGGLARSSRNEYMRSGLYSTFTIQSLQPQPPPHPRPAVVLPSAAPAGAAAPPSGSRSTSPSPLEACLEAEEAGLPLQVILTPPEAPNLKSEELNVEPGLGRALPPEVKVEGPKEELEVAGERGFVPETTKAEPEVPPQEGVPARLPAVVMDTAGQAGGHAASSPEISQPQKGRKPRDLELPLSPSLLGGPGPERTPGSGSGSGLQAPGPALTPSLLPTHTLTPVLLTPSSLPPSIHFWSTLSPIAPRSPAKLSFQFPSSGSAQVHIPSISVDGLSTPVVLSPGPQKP
How it was run: as §1

[3] = molecular target: T3, GABPA (Homo sapiens, UniProt Q06546 1-454); details: protein: recombinant; tags: N-terminal GST; dsDNA, one strand shown
T3 sequence: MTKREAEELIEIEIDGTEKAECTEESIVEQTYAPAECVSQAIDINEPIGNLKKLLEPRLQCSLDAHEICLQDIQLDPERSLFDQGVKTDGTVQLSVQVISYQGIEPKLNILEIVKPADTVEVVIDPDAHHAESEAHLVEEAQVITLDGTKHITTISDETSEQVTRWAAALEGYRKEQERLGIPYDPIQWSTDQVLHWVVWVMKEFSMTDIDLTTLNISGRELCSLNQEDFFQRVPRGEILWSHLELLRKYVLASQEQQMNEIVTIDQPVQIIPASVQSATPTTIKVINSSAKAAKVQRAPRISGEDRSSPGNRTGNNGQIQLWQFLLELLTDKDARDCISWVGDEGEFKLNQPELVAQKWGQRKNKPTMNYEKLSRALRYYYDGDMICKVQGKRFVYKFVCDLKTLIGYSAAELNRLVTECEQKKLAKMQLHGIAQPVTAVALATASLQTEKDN
How it was run: as §1

[4] = molecular target: T4, ERG (Homo sapiens, UniProt P11308 1-479); details: protein: recombinant; tags: N-terminal GST; dsDNA, one strand shown
T4 sequence: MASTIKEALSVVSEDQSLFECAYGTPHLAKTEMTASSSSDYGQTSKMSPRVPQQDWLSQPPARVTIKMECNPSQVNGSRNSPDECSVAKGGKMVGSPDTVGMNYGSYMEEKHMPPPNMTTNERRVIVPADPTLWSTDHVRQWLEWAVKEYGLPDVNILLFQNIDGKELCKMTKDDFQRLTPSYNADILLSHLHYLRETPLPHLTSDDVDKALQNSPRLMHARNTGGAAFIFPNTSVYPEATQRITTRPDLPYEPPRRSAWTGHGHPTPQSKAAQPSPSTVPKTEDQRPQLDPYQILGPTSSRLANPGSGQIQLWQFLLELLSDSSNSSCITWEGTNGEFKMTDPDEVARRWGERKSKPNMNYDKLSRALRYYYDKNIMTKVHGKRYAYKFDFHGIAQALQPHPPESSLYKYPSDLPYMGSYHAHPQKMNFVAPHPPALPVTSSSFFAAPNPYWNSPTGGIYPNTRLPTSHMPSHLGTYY
How it was run: as §1

[5] = molecular target: ELF1 (Homo sapiens, UniProt P32519 1-619); details: protein: recombinant; tags: N-terminal GST; dsDNA, one strand shown
ELF1, sequence (P32519 whole entry): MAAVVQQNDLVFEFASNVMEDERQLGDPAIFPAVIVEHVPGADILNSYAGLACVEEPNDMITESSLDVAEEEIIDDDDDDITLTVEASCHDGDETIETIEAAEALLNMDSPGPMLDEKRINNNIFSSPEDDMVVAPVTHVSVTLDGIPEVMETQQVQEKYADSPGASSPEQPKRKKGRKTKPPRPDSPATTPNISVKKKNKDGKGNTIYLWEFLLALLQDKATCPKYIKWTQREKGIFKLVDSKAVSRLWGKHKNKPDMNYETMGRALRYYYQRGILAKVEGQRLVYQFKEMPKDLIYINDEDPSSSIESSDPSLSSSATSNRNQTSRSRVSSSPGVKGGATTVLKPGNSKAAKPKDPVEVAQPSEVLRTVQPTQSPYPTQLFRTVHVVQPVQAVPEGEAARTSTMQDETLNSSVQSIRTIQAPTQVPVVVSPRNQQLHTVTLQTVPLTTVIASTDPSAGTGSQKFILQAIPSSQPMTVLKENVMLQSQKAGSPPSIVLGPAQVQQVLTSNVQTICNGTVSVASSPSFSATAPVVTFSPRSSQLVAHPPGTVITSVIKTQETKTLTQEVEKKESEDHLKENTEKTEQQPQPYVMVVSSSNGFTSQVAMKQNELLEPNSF
How it was run: as §1

[6] = molecular target: T5, EHF (Homo sapiens, UniProt Q9NZC4 1-300); details: protein: recombinant; tags: N-terminal GST; dsDNA, one strand shown
T5 sequence: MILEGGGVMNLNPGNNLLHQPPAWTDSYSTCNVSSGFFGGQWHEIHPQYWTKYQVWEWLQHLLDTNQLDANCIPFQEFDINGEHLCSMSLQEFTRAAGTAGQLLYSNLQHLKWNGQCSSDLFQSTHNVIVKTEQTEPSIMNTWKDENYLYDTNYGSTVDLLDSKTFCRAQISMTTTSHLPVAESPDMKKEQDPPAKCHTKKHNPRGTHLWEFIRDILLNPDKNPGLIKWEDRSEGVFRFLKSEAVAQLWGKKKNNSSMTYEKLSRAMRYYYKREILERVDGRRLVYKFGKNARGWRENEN
How it was run: as §1

[7] = molecular target: SPI1 (Homo sapiens, UniProt P17947 1-270); details: protein: recombinant; tags: N-terminal GST; dsDNA, one strand shown
How it was run: as §1

[8] = molecular target: SPIB (Homo sapiens, UniProt Q01892 1-262); details: protein: recombinant; tags: N-terminal GST; dsDNA, one strand shown
SPIB, sequence (Q01892 whole entry): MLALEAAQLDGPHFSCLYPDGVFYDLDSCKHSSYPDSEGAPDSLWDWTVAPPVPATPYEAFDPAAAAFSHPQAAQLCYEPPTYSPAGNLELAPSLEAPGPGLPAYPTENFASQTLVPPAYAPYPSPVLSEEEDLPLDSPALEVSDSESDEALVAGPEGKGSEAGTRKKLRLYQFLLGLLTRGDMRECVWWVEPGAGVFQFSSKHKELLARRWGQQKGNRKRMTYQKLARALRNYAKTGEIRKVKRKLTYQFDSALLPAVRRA
How it was run: as §1

[9] = molecular target: T6, ELK3 (Homo sapiens, UniProt P41970 1-407); details: protein: recombinant; tags: N-terminal GST; dsDNA, one strand shown
T6 sequence: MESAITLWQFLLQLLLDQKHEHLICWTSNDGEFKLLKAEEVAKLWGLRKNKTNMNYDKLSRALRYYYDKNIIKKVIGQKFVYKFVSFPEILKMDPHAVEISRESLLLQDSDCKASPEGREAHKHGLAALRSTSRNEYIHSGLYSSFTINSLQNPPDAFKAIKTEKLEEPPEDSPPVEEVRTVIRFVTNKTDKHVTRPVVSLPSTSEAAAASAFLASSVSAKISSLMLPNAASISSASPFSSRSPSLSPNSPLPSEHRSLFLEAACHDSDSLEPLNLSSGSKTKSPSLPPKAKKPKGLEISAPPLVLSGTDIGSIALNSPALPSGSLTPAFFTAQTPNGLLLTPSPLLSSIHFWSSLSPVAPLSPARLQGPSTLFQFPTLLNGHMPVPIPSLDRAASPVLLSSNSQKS
How it was run: as §1

[10] = molecular target: T7, FEV (Homo sapiens, UniProt Q99581 1-238); details: protein: recombinant; tags: N-terminal GST; dsDNA, one strand shown
T7 sequence: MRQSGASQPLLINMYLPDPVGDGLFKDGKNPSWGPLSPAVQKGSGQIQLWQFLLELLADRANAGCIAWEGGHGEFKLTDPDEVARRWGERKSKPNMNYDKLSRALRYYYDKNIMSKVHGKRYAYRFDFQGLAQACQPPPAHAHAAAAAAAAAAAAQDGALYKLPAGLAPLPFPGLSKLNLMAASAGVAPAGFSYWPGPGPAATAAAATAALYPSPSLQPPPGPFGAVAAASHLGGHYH
How it was run: as §1

[11] = molecular target: ETV5 (Homo sapiens, UniProt P41161 1-510); details: protein: recombinant; tags: N-terminal GST; dsDNA, one strand shown
ETV5, sequence (P41161 whole entry): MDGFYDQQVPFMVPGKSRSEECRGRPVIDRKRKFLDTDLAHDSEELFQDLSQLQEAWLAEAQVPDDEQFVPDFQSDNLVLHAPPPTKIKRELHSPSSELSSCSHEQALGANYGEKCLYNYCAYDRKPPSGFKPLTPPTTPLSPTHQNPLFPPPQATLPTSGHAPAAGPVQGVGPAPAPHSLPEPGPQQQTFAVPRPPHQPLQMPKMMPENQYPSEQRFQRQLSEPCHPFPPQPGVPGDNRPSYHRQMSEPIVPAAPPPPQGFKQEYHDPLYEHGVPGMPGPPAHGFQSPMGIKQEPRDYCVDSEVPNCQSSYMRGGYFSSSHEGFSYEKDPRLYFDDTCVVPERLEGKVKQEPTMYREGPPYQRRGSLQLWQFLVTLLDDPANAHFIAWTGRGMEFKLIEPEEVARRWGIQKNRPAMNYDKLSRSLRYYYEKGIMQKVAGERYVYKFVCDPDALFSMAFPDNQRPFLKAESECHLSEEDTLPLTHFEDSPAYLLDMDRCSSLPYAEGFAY
How it was run: as §1

[12] = molecular target: HSF1 (Homo sapiens, UniProt Q00613 1-529); details: protein: recombinant; tags: N-terminal GST; chain copies: 3; dsDNA, one strand shown
HSF1, sequence (Q00613 whole entry): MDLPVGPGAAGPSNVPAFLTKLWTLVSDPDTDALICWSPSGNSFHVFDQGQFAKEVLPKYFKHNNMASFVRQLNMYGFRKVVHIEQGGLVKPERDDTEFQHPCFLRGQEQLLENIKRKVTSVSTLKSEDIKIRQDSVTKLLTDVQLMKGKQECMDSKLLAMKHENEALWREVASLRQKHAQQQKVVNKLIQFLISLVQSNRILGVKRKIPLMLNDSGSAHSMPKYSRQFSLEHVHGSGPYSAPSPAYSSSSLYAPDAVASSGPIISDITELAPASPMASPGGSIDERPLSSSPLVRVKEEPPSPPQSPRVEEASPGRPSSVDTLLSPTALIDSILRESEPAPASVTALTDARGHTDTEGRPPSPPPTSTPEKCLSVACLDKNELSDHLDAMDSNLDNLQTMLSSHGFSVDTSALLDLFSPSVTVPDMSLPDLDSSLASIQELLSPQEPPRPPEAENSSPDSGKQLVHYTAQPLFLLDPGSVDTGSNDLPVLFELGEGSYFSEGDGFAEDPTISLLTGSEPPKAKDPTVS
How it was run: as §1

[13] = molecular target: T8, SPIC (Homo sapiens, UniProt Q8N5J4 1-248); details: protein: recombinant; tags: N-terminal GST; dsDNA, one strand shown
T8 sequence: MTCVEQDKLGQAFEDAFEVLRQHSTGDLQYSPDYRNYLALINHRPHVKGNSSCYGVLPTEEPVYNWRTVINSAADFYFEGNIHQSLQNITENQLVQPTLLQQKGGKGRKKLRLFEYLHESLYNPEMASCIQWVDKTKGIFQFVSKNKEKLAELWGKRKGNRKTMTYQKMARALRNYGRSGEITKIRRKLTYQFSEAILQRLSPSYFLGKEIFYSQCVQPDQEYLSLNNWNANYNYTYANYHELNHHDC
How it was run: as §1

[14] = molecular target: ELF4 (Homo sapiens, UniProt Q99607 1-663); details: protein: recombinant; tags: N-terminal GST; dsDNA, one strand shown
ELF4, sequence (Q99607 whole entry): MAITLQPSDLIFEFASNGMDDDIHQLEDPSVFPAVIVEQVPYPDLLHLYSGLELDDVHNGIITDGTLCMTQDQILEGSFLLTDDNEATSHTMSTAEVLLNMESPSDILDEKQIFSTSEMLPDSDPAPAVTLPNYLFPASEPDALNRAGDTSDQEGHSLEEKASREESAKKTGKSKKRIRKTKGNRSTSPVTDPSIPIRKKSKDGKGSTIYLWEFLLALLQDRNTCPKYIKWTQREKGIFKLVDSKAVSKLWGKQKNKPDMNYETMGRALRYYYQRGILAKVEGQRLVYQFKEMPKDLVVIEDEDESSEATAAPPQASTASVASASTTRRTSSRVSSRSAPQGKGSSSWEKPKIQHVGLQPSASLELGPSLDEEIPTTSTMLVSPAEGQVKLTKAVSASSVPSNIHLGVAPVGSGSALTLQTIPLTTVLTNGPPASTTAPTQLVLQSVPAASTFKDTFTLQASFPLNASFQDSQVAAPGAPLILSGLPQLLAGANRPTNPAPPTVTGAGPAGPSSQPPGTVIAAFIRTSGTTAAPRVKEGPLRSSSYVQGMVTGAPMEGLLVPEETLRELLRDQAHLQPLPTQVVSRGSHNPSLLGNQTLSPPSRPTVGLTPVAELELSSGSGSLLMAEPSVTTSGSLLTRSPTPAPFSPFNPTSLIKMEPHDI
How it was run: as §1

[15] = molecular target: T9, ELK4 (Homo sapiens, UniProt P28324-2 1-405); details: protein: recombinant; tags: N-terminal GST; dsDNA, one strand shown
T9 sequence: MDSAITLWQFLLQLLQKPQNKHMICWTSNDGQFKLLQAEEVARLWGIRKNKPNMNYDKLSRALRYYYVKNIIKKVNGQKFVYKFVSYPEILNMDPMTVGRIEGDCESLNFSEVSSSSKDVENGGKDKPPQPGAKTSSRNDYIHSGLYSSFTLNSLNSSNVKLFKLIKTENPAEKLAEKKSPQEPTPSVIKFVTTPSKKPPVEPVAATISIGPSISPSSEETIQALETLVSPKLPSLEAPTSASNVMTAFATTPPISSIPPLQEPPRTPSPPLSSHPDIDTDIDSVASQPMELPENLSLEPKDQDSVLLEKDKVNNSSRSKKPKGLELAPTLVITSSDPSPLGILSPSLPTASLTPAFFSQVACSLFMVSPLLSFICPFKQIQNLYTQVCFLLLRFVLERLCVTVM
How it was run: as §1

[16] = molecular target: T10, ETV2 (Homo sapiens, UniProt O00321 1-342); details: protein: recombinant; tags: N-terminal GST; dsDNA, one strand shown
T10 sequence: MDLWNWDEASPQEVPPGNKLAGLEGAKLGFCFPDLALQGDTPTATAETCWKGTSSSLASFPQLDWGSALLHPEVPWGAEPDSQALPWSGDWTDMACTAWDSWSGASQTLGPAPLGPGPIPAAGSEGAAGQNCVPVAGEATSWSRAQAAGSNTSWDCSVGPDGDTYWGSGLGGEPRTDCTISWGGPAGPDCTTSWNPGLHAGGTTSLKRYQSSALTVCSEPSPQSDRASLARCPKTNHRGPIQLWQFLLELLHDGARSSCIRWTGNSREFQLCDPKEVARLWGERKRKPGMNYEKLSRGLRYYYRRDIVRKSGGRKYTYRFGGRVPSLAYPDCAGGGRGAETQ
How it was run: as §1

[17] = molecular target: T11, ELF3 (Homo sapiens, UniProt P78545 1-371); details: protein: recombinant; tags: N-terminal GST; dsDNA, one strand shown
T11 sequence: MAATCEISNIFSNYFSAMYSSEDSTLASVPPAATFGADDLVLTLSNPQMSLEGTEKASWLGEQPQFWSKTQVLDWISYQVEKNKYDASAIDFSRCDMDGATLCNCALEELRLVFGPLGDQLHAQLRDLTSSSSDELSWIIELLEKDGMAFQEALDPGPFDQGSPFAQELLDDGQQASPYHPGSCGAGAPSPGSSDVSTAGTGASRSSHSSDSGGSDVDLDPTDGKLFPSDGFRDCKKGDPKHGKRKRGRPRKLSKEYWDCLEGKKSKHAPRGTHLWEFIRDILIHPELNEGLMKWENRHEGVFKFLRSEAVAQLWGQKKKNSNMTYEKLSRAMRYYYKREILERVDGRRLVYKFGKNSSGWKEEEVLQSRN
How it was run: as §1

[18] = molecular target: CRX (Homo sapiens, UniProt O43186 1-299); details: protein: recombinant; tags: N-terminal GST; dsDNA, one strand shown
CRX, sequence (O43186 whole entry): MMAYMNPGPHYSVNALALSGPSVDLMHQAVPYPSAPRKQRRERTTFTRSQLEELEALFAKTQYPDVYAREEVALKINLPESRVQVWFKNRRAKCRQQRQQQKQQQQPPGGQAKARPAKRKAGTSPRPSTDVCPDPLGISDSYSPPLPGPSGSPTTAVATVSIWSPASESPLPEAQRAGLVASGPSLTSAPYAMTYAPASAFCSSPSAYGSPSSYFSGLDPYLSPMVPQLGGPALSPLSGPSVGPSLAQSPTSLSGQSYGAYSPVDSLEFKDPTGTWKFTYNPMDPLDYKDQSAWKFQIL
How it was run: as §1

[19] = molecular target: ETV1 (Homo sapiens, UniProt P50549 1-477); details: protein: recombinant; tags: N-terminal GST; dsDNA, one strand shown
ETV1, sequence (P50549 whole entry): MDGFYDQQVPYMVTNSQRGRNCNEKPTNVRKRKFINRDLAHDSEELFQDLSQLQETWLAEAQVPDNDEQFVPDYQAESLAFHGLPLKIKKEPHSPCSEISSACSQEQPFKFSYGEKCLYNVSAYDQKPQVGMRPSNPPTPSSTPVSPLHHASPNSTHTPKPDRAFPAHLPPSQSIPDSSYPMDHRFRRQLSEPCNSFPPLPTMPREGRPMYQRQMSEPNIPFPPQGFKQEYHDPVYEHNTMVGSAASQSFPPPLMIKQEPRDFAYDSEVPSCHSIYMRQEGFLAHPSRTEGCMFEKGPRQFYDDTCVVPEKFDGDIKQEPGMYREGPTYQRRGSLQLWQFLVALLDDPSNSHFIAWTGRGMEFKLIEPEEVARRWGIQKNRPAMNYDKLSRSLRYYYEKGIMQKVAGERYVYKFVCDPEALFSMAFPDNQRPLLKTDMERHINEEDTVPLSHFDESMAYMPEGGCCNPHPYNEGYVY
How it was run: as §1

GCTATA
binding signal [1]: 1.17 fold enrichment (6-mer frequency, TF over GST control)
binding signal [2]: 1.11 fold enrichment (6-mer frequency, TF over GST control)
binding signal [3]: 1.16 fold enrichment (6-mer frequency, TF over GST control)
binding signal [4]: 1.16 fold enrichment (6-mer frequency, TF over GST control)
binding signal [5]: 1.19 fold enrichment (6-mer frequency, TF over GST control)
binding signal [6]: 1.16 fold enrichment (6-mer frequency, TF over GST control)
binding signal [7]: 1.09 fold enrichment (6-mer frequency, TF over GST control)
binding signal [8]: 1.25 fold enrichment (6-mer frequency, TF over GST control)
binding signal [9]: 1.24 fold enrichment (6-mer frequency, TF over GST control)
binding signal [10]: 1.14 fold enrichment (6-mer frequency, TF over GST control)
binding signal [11]: 1.18 fold enrichment (6-mer frequency, TF over GST control)
binding signal [12]: 1.08 fold enrichment (6-mer frequency, TF over GST control)
binding signal [13]: 1.08 fold enrichment (6-mer frequency, TF over GST control)
binding signal [14]: 1.14 fold enrichment (6-mer frequency, TF over GST control)
binding signal [15]: 1.18 fold enrichment (6-mer frequency, TF over GST control)
binding signal [16]: 1.2 fold enrichment (6-mer frequency, TF over GST control)
binding signal [17]: 1.22 fold enrichment (6-mer frequency, TF over GST control)
binding signal [18]: 1.23 fold enrichment (6-mer frequency, TF over GST control)
binding signal [19]: 1.14 fold enrichment (6-mer frequency, TF over GST control)
